Measurements: PubChem BioAssay (EPA / NIEHS)
Inconclusive results are not listed. Active and inactive are the calls of the source. The calls were made as follows, unless noted: active = hit-call score of the fitted dose curve at least 0.9, where 1 is the maximum; inactive = score below 0.9.

How the values were obtained:
[1] = target: Glucocorticoid receptor (Homo sapiens) (UniProt P04150); assay: ATG_GR_TRANS: Attagene TRANS-FACTORIAL HepG2 Assay for human Glucocorticoid Receptor (GR) (AID 2282978; active = hit-call score of the fitted dose curve at least 0.9, where 1 is the maximum;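 also: activators score as hits since higher reporter transcript over DMSO is fitted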); details: HepG2 Attagene TRANS GR reporter, mRNA transcription
Method in brief: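 Multiplexed TRANS reporter system, HepG2; 24 h exposure; RNA → oligo(dT) RT → reporter-specific PCR → 6-FAM primer extension → HpaI cut → CE fluorescence. Gain-of-signal vs DMSO.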

[2] = target: Bile acid receptor (Homo sapiens) (UniProt Q96RI1); assay: ATG_FXR_TRANS: Attagene TRANS-FACTORIAL HepG2 Assay for Farnesoid X Receptor (FXR) (AID 2282979; active = hit-call score of the fitted dose curve at least 0.9, where 1 is the maximum;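 also: hits raise reporter mRNA above DMSO so AC50 marks FXR activation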); details: HepG2 Attagene TRANS FXR-GAL4 reporter transcription
Method in brief: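 Chimeric FXR-GAL4 activity in transiently transfected human HepG2 liver cells is scored as induction of reporter mRNA after 24 h of dosing. Detection uses RT-PCR with fluorescent labelling and capillary electrophoresis, with DMSO serving as baseline.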

[3] = target: Oxysterols receptor LXR-beta (Homo sapiens) (UniProt P55055); assay: ATG_LXRb_TRANS: Attagene TRANS-FACTORIAL HepG2 Assay for human Liver X Receptor beta (LXRb) (AID 2282981; active = hit-call score of the fitted dose curve at least 0.9, where 1 is the maximum); details: HepG2 Attagene TRANS GAL4-LXRb reporter, mRNA
Method in brief: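 Transient transfection HepG2 (multiplexed RTUs, GAL4-UAS); NR-Gal4 chimera; 24 h exposure; RNA → RT-PCR → 6-FAM primer extension → HpaI → CE; increase vs DMSO.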

[4] = target: Hepatocyte nuclear factor 4-alpha (Homo sapiens) (UniProt P41235); assay: ATG_HNF4a_TRANS: Attagene TRANS-FACTORIAL HepG2 Assay for human Hepatocyte Nuclear Factor 4 alpha (HNF4a) (AID 2282982; active = hit-call score of the fitted dose curve at least 0.9, where 1 is the maximum); details: HepG2 HNF4a transactivation reporter, mRNA readout
Method in brief: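 Readout is fluorescent reporter-transcript fragments resolved by capillary electrophoresis after RT-PCR from HepG2 cells dosed for 24 h. Cells carried transfected GAL4-UAS reporter constructs measuring exogenous NR-GAL4 chimera activity; DMSO served as baseline.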

[5] = ATG_M_06_TRANS: Attagene TRANS-FACTORIAL HepG2 Assay for M06 Transcription Factor (Internal Marker) (AID 2282983; active = hit-call score of the fitted dose curve at least 0.9, where 1 is the maximum;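 also: reporter transcript level by RT-PCR then capillary electrophoresis fluorescence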); details: HepG2 Attagene TRANS M06 internal marker reporter
Method in brief: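 Measured by capillary electrophoresis of fluorescently labelled RT-PCR products, this endpoint reflects reporter mRNA in HepG2 cells harbouring exogenous NR-GAL4 reporter constructs after 24 h exposure, with DMSO as baseline.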

[6] = ATG_M_32_TRANS: Attagene TRANS-FACTORIAL HepG2 Assay for M32 Transcription Factor (Internal Marker) (AID 2282984; active = hit-call score of the fitted dose curve at least 0.9, where 1 is the maximum;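 also: transcript level of a background control reporter unit measured by RT-PCR and capillary electrophoresis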); details: HepG2 Attagene TRANS M32 internal marker reporter
Method in brief: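 Measures reporter mRNA induction in human HepG2 liver cells after 24 h chemical treatment. Transcripts from transiently transfected GAL4-UAS reporter units are amplified, fluorescently labelled and sized by capillary electrophoresis; gain of signal relative to DMSO.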

[7] = target: Nuclear receptor subfamily 4 group A member 2 (Homo sapiens) (UniProt P43354); assay: ATG_NURR1_TRANS: Attagene TRANS-FACTORIAL HepG2 Assay for human Nuclear Receptor Related Protein 1 (NURR1) (AID 2282985; active = hit-call score of the fitted dose curve at least 0.9, where 1 is the maximum); details: HepG2 Attagene TRANS reporter, mRNA readout
Method in brief: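 Transient transfection of HepG2, human liver cells, with multiple GAL4-UAS reporter transcription units. Cells dosed 24 h, RNA isolated, reverse-transcribed, PCR-amplified, FAM-labelled, HpaI-digested, sized by capillary electrophoresis. DMSO served as negative control.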

[8] = target: Transcriptional activator Myb (Homo sapiens) (UniProt P10242); assay: ATG_Myb_CIS: Attagene CIS-FACTORIAL HepG2 Assay for human Myeloblastosis (Myb) Proto-Oncogene Transcription Factor (AID 2282986); details: HepG2 Attagene CIS-FACTORIAL Myb reporter transcription; actives raise or lower the signal
Method in brief: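 Endogenous transcription factor activity at a Myb-responsive cis element is reported in human liver HepG2 cells after 24 h chemical treatment. Reporter mRNA is detected by RT-PCR and capillary electrophoresis fluorescence, with DMSO as baseline.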

[9] = target: Nuclear respiratory factor 1 (Homo sapiens) (UniProt Q16656); assay: ATG_NRF1_CIS: Attagene CIS-FACTORIAL HepG2 Assay for human Nuclear Respiratory Factor 1 (NRF1) Orphan Gene (AID 2282987); details: HepG2 NRF1 cis-element reporter, Attagene multiplex; actives raise or lower the signal
Method in brief: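 Human hepatoma HepG2 cells carrying transfected promoter-regulated reporter units were incubated with test chemicals for 24 h. Reporter transcripts were measured by RT-PCR plus capillary electrophoresis, and endpoints derived by bidirectional fitting with DMSO as baseline.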

[10] = ATG_NFI_CIS: Attagene CIS-FACTORIAL HepG2 Assay for human Nuclear Factor I (NFI) (AID 2282989); details: HepG2 cis-regulatory reporter, NFI response element transcription; actives raise or lower the signal
Method in brief: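 After transient transfection of HepG2 with cis-promoter reporter constructs and 24 h dosing, RNA is reverse-transcribed, amplified, 6-FAM end-labelled and HpaI-digested before capillary analysis. Bidirectional curve fitting against DMSO.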

[11] = ATG_NRF2_ARE_CIS: Attagene CIS-FACTORIAL HepG2 Assay for human Nuclear Factor Erythroid 2 Related Factor 2 (NFR2) response to Antioxidant Response Elements (ARE) (AID 2282992); details: HepG2 Attagene ARE/NRF2 reporter, transcription factor activity; actives raise or lower the signal
Method in brief: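 Cis-factorial assay: transfected HepG2 reporter library, 24 h dosing, mRNA readout via RT-PCR/CE; DMSO-referenced bidirectional analysis.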

[12] = ATG_Oct_MLP_CIS: Attagene CIS-FACTORIAL HepG2 Assay for human Octamer-Binding Transcription Factor (Oct) (AID 2282993); details: HepG2 Attagene cis-factorial Oct reporter, mRNA; actives raise or lower the signal
Method in brief: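 Cells of the HepG2 line express promoter-controlled reporter sequences whose mRNA levels, after 24 h treatment, are measured by RT-PCR and capillary electrophoresis. Increases and decreases are scored relative to DMSO.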

[13] = BSK_3C_TissueFactor: BioMAP Diversity Plus: 3C Assay for Tissue Factor Biomarker Activity (AID 2282997); details: BioMAP 3C HUVEC, tissue factor biomarker readout; actives raise or lower the signal
Method in brief: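 Values derive from bidirectional curve fitting against DMSO of Tissue Factor ELISA signals, taken 24 h after dosing primary human umbilical vein endothelial cells.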

[14] = target: Oxysterols receptor LXR-alpha (Homo sapiens) (UniProt Q13133); assay: ATG_LXRa_TRANS: Attagene TRANS-FACTORIAL HepG2 Assay for human Liver X Receptor alpha (LXRa) (AID 2282980; active = hit-call score of the fitted dose curve at least 0.9, where 1 is the maximum); details: HepG2 Attagene TRANS reporter, LXRa transactivation
Method in brief: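 Transient HepG2 transfectants, 24 h dosing, RT-PCR/CE mRNA reporter quantitation; gain-of-signal vs DMSO.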

[15] = ATG_NF_kB_CIS: Attagene CIS-FACTORIAL HepG2 Assay for human Nuclear Factor Kappa B (NF-kB) (AID 2282991); details: HepG2 Attagene cis-factorial NF-kB reporter mRNA; actives raise or lower the signal
Method in brief: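 Multiplexed cis-reporter assay in transiently transfected HepG2. 24 h treatment; RNA isolated, RT-PCR, labelled fragments resolved by CE. DMSO baseline.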

[16] = target: Cellular tumor antigen p53 (Homo sapiens) (UniProt P04637); assay: ATG_p53_CIS: Attagene CIS-FACTORIAL HepG2 Assay for human p53 Transcription Factor (AID 2282994); details: HepG2 p53 cis-element reporter, Attagene mRNA; actives raise or lower the signal
Method in brief: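 Using HepG2 hepatoma cells carrying cis-acting multiplexed reporters, mRNA induction is detected after a 24 h exposure. Gain- and loss-of-signal responses are fitted relative to DMSO-treated cells.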

[17] = target: Myc proto-oncogene protein (Homo sapiens) (UniProt P01106); assay: ATG_Myc_CIS: Attagene CIS-FACTORIAL HepG2 Assay for human Myelocytomatosis (Myc) Proto-Oncogene Transcription Factor (AID 2282990); details: HepG2, Attagene cis-reporter transcription factor activity; actives raise or lower the signal
Method in brief: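 Cells of the HepG2 human liver line bear multiple cis-driven reporter transcription units. Reporter mRNA after 24 h exposure is reverse-transcribed, amplified, labelled and resolved by capillary electrophoresis, with gain- or loss-of-signal fitting relative to DMSO.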

Measured: AC50

Oxysterols receptor LXR-beta (Homo sapiens), sequence (P55055 whole entry, looked up, the tested form may be a part): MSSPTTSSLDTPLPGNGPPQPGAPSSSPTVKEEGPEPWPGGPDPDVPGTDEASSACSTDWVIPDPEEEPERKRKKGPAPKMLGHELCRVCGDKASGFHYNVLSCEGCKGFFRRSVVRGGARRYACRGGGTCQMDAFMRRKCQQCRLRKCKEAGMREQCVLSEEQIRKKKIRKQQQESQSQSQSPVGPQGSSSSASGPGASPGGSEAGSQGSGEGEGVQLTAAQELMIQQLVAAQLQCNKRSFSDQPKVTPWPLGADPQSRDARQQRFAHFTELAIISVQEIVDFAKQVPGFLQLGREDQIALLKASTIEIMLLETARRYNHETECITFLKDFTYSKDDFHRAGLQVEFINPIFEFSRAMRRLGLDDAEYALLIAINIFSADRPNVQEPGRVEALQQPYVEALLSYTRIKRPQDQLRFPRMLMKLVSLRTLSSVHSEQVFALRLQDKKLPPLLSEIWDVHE
Transcriptional activator Myb (Homo sapiens), sequence (P10242 whole entry, looked up): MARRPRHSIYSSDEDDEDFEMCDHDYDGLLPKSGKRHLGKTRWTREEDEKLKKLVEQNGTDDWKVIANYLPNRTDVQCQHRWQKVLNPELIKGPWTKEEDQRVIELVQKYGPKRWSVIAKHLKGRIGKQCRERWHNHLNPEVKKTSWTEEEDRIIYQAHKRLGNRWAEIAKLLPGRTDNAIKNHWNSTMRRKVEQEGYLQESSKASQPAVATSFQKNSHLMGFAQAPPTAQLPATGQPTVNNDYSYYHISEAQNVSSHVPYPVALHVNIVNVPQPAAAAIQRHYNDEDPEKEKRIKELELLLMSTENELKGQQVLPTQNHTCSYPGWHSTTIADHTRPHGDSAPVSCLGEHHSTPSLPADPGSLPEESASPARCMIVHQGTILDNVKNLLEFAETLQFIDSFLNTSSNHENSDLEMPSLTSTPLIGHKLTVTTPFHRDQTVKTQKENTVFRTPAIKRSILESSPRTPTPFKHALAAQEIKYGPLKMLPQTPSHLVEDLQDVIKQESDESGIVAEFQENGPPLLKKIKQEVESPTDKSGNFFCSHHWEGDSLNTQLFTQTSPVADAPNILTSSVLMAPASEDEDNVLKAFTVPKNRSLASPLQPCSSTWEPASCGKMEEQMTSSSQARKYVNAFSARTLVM
Glucocorticoid receptor (Homo sapiens), sequence (P04150 whole entry, looked up): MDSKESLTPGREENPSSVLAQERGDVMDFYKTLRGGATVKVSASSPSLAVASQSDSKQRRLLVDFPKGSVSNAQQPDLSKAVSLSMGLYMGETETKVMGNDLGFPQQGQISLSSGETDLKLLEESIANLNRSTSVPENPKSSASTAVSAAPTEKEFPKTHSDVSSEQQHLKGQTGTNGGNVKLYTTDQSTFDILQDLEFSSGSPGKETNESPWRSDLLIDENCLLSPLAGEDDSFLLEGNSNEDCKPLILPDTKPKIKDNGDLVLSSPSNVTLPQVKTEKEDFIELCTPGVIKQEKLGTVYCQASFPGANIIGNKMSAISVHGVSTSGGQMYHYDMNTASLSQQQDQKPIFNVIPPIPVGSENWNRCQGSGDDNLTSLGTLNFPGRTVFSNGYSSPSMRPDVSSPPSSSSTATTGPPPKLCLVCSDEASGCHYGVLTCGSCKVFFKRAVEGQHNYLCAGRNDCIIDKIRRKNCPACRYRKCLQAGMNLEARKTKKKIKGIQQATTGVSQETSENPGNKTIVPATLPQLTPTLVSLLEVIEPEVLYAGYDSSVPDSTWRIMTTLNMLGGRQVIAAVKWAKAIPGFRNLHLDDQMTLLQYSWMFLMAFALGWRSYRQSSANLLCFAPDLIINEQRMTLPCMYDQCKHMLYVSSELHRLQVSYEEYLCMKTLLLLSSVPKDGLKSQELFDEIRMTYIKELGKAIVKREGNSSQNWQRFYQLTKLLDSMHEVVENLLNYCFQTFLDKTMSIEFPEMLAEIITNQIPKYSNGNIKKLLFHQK
Nuclear respiratory factor 1 (Homo sapiens), sequence (Q16656 whole entry, looked up): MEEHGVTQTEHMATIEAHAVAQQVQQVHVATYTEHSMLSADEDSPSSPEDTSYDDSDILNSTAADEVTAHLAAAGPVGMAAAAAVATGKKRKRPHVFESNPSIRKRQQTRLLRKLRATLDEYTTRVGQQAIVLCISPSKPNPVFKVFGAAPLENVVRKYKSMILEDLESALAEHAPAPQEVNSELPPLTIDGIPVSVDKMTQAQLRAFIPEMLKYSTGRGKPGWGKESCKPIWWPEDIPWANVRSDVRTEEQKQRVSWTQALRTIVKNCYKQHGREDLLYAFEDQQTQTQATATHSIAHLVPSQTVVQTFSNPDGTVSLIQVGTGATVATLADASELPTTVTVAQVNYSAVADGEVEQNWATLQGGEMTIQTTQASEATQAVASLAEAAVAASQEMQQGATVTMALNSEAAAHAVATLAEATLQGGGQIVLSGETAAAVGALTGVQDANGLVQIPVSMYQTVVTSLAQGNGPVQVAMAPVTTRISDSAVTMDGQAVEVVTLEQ
Oxysterols receptor LXR-alpha (Homo sapiens), sequence (Q13133 whole entry, looked up): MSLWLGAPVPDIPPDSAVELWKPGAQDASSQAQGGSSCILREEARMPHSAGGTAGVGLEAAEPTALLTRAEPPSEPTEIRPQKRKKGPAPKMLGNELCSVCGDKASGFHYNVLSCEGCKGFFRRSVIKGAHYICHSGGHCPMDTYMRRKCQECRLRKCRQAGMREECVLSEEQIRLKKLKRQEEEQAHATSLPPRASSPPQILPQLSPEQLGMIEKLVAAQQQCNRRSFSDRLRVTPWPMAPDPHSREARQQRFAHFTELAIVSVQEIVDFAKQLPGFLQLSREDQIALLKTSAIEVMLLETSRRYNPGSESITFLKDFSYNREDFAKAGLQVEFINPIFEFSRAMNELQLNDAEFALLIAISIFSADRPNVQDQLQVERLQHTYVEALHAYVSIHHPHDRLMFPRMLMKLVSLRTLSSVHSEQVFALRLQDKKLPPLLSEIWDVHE
Nuclear receptor subfamily 4 group A member 2 (Homo sapiens), sequence (P43354 whole entry, looked up, the tested form may be a part): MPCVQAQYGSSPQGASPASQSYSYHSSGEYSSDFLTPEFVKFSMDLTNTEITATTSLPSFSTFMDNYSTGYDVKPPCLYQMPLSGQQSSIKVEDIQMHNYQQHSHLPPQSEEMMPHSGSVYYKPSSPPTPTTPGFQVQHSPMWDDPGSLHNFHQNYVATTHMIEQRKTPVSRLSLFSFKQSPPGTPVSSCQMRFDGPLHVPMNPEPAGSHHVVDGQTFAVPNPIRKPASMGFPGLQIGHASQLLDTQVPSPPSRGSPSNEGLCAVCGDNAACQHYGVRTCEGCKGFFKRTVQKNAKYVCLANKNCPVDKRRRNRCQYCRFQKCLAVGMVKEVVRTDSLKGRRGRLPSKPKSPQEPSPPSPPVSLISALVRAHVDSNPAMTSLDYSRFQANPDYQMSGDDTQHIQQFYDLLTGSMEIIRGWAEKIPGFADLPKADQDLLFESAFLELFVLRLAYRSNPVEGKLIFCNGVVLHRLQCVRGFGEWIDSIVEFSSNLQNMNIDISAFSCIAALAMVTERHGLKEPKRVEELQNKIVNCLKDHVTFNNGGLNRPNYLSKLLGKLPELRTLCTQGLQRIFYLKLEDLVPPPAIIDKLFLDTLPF
Hepatocyte nuclear factor 4-alpha (Homo sapiens), sequence (P41235 whole entry, looked up, the tested form may be a part): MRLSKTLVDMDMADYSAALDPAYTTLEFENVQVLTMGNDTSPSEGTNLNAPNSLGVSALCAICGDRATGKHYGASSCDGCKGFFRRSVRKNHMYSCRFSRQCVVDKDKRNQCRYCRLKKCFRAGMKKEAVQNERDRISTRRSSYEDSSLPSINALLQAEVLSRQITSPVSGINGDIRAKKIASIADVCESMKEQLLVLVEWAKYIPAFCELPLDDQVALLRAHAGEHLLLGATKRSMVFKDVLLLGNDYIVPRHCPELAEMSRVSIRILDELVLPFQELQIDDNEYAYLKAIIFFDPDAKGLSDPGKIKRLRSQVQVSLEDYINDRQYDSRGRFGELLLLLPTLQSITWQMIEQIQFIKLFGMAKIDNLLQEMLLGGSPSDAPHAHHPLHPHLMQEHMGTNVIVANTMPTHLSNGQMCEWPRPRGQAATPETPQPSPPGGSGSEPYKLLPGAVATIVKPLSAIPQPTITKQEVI
Cellular tumor antigen p53 (Homo sapiens), sequence (P04637 whole entry, looked up): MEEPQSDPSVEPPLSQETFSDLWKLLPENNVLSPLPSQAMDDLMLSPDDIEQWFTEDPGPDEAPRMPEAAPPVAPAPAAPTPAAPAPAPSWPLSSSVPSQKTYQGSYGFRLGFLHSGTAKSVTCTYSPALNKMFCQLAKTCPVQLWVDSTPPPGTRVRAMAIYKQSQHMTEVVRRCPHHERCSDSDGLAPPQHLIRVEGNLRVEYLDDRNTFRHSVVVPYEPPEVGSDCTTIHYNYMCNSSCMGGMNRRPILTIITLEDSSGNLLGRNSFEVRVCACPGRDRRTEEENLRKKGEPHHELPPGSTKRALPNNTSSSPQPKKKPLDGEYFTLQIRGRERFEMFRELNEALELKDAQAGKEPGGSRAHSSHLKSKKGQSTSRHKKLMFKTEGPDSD
Bile acid receptor (Homo sapiens), sequence (Q96RI1 whole entry, looked up, the tested form may be a part): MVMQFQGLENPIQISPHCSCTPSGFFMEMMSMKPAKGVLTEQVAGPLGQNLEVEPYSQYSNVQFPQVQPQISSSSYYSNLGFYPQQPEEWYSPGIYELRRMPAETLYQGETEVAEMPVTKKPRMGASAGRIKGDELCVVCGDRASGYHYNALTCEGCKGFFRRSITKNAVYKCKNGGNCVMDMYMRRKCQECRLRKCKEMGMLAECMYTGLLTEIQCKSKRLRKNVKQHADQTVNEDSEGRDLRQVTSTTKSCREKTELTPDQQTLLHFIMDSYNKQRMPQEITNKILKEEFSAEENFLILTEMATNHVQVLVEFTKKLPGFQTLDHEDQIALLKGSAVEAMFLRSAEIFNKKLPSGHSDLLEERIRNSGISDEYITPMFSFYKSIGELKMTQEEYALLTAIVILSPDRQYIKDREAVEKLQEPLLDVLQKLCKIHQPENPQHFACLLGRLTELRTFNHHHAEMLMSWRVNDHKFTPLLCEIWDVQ

COCc1cnc(C2=NC(C)(C(C)C)C(=O)N2)c(C(=O)O)c1 (stereo unspecified)
not listed: [14] | [15] | [16] | [17]
inactive: all other assays above

CS(=O)(=O)c1ccc(C(=O)C2C(=O)CCCC2=O)c([N+](=O)[O-])c1
not listed: [17]
inactive: all other assays above

CCOP(=O)(OCC)Oc1nc(Cl)c(Cl)cc1Cl
active: [11] 33.4 µM | [12] 50 µM
not listed: [2] | [4] | [17]
inactive: all other assays above

CCSC(=O)N1CCCCCC1
not listed: [1] | [2] | [4] | [5] | [17]
inactive: all other assays above

Cc1cnc(C2=NC(C)(C(C)C)C(=O)N2)c(C(=O)O)c1 (stereo unspecified)
inactive: [14] | [3] | [4] | [8] | [9] | [10] | [12] | [16] | [13]
active: [11] 13 µM

Cc1ccc(N=CN(C)C=Nc2ccc(C)cc2C)c(C)c1
active: [13] 32 µM
not listed: [2] | [4] | [6] | [7] | [14] | [15]
inactive: all other assays above

Nc1c(Cl)c(Cl)nc(C(=O)O)c1Cl
active: [11] 50 µM
not listed: [2] | [5] | [14] | [17]
inactive: all other assays above

CCN(CC)C(=O)C(C)Oc1cccc2ccccc12 (stereo unspecified)
active: [11] 0.485 µM | [12] 4.2 µM
not listed: [1] | [2] | [15] | [17]
inactive: all other assays above

O=c1n(Cl)c(=O)n(Cl)c(=O)n1Cl
not listed: [2] | [5] | [6]
inactive: all other assays above
